# Data: PubChem BioAssay AID1159580 (chemical genetic matrix, 2015)
# Several values for one entry are separate records, joined by “and”; a condition that tells them apart may be missing. Equal values may be shown once. In all, about 5,500 compounds went through this assay and about 2,000 (36%) were called active. Inconclusive results (about 18%) are left out. The list shows a part of the results. A number with no mark means an inactive call. Cut-off read from the data, not from the text of the source: active = normalized growth mostly below about 0.91 (no sharp cut-off); inconclusive = no clear call, values can overlap the other calls; inactive = mostly above about 0.92.
# Experiment: chemical genetic growth profiling, strain panel (AID 1159580);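 note: tested at 20 µM; growth read once vehicle control cultures reached saturation at 30 °C; 1 = growth at the plate median or of vehicle wells; lower values mean less growth of the strain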
# Conditions: S. cerevisiae deletion strains, growth OD
smiles,measurement,setting,value
CCOC(=O)c1c(C)cc(O)c(C=O)c1O,normalized growth,"locus YAL013W, strain DEP1, hits give low values",0.271 (active)
same,normalized growth,"locus YAL021C, strain ccr4, hits give low values",0.615 (active)
same,normalized growth,"locus YAL026C, strain drs2, hits give low values",0.212 (active)
same,normalized growth,"locus YAL030W, strain snc1, hits give low values",0.725 (active)
same,normalized growth,"locus YBL061C, strain skt5, hits give low values",0.642 (active)
same,normalized growth,"locus YBR009C, strain hhf1, hits give low values",0.592 (active)
same,normalized growth,"locus YBR021W, strain FUR4, hits give low values",0.851
same,normalized growth,"locus YBR023C, strain chs3, hits give low values",0.619 (active)
same,normalized growth,"locus YBR171W, strain sec66, hits give low values",0.776 (active)
same,normalized growth,"locus YBR229C, strain ROT2, hits give low values",0.541 (active)
same,normalized growth,"locus YBR231C, strain swc5, hits give low values",0.548 (active)
same,normalized growth,"locus YBR279W, strain paf1, hits give low values",0.66 (active)
same,normalized growth,"locus YCL011C, strain gbp2, hits give low values",0.616 (active)
same,normalized growth,"locus YCL016C, strain dcc1, hits give low values",0.714 (active)
same,normalized growth,"locus YCL029C, strain bik1, hits give low values",0.144 (active)
same,normalized growth,"locus YCL061C, strain MRC1, hits give low values",0.624 (active)
same,normalized growth,"locus YCL069W, strain vba3, hits give low values",0.531 (active)
same,normalized growth,"locus YCR088W, strain abp1, hits give low values",0.832 (active)
same,normalized growth,"locus YDL005C, strain med2, hits give low values",0.903 (active)
same,normalized growth,"locus YDL035C, strain GPR1, hits give low values",0.21 (active)
same,normalized growth,"locus YDL040C, strain nat1, hits give low values",0.86 (active)
same,normalized growth,"locus YDL074C, strain BRE1, hits give low values",0.156 (active)
same,normalized growth,"locus YDL101C, strain DUN1, hits give low values",0.16 (active)
same,normalized growth,"locus YDL134C, strain PPH21, hits give low values",0.249 (active)
same,normalized growth,"locus YDL185W, strain tfp1, hits give low values",0.0651 (active)
same,normalized growth,"locus YDL192W, strain arf1, hits give low values",0.202 (active)
same,normalized growth,"locus YDR001C, strain nth1, hits give low values",0.841 (active)
same,normalized growth,"locus YDR069C, strain doa4, hits give low values",0.516 (active)
same,normalized growth,"locus YDR101C, strain arx1, hits give low values",0.181 (active)
same,normalized growth,"locus YDR137W, strain rgp1, hits give low values",0.202 (active)
same,normalized growth,"locus YDR150W, strain NUM1, hits give low values",0.436 (active)
same,normalized growth,"locus YDR159W, strain sac3, hits give low values",0.413 (active)
same,normalized growth,"locus YDR162C, strain NBP2, hits give low values",0.0543 (active)
same,normalized growth,"locus YDR195W, strain ref2",0.908
same,normalized growth,"locus YDR297W, strain sur2, hits give low values",0.609 (active)
same,normalized growth,"locus YDR318W, strain mcm21, hits give low values",0.142 (active)
same,normalized growth,"locus YDR334W, strain swr1, hits give low values",0.619 (active)
same,normalized growth,"locus YDR335W, strain msn5, hits give low values",0.623 (active)
same,normalized growth,"locus YDR388W, hits give low values",0.213 (active)
same,normalized growth,"locus YDR392W, strain spt3, hits give low values",0.135 (active)
same,normalized growth,"locus YDR502C, strain sam2, hits give low values",0.185 (active)
same,normalized growth,"locus YEL003W, strain gim4, hits give low values",0.582 (active)
same,normalized growth,"locus YEL037C, strain rad23, hits give low values",0.71 (active)
same,normalized growth,"locus YEL061C, strain CIN8 (second series), hits give low values",0.643 (active)
same,normalized growth,"locus YEL061C, strain CIN8, hits give low values",0.153 (active)
same,normalized growth,"locus YER015W, strain faa2, hits give low values",0.516 (active)
same,normalized growth,"locus YER016W, strain bim1, hits give low values",0.768 (active)
same,normalized growth,"locus YER110C, hits give low values",0.295 (active)
same,normalized growth,"locus YER111C, strain swi4, hits give low values",0.278 (active)
same,normalized growth,"locus YER155C, strain BEM2 (second series), hits give low values",0.409 (active)
same,normalized growth,"locus YER155C, strain BEM2, hits give low values",0.178 (active)
same,normalized growth,"locus YER167W, strain BCK2, hits give low values",0.105 (active)
same,normalized growth,"locus YFR010W, strain ubp6, hits give low values",0.681 (active)
same,normalized growth,"locus YGL078C, strain dbp3, hits give low values",0.57 (active)
same,normalized growth,"locus YGL086W, strain mad1, hits give low values",0.186 (active)
same,normalized growth,"locus YGL167C, strain pmr1, hits give low values",0.842 (active)
same,normalized growth,"locus YGL173C, strain kem1, hits give low values",0.27 (active)
same,normalized growth,"locus YGL227W, strain vid30, hits give low values",0.821 (active)
same,normalized growth,"locus YGL240W, strain doc1, hits give low values",0.503 (active)
same,normalized growth,"locus YGL248W, strain PDE1, hits give low values",0.236 (active)
same,normalized growth,"locus YGL253W, strain hxk2, hits give low values",0.283 (active)
same,normalized growth,"locus YGR078C, strain PAC10, hits give low values",0.103 (active)
same,normalized growth,"locus YGR135W, strain pre9, hits give low values",0.119 (active)
same,normalized growth,"locus YGR229C, strain SMI1, hits give low values",0.0734 (active)
same,normalized growth,"locus YGR252W, strain gcn5, hits give low values",0.303 (active)
same,normalized growth,"locus YHR013C, strain ard1, hits give low values",0.506 (active)
same,normalized growth,"locus YHR027C, strain rpn1, hits give low values",0.405 (active)
same,normalized growth,"locus YHR030C, strain SLT2, hits give low values",0.064 (active) and 0.117 (active)
same,normalized growth,"locus YHR079C, strain IRE1 (second series), hits give low values",0.16 (active)
same,normalized growth,"locus YHR079C, strain IRE1, hits give low values",0.138 (active)
same,normalized growth,"locus YHR094C, strain hxt1, hits give low values",0.231 (active)
same,normalized growth,"locus YHR129C, strain ARP1, hits give low values",0.187 (active)
same,normalized growth,"locus YHR142W, strain chs7, hits give low values",0.345 (active)
same,normalized growth,"locus YHR200W, strain rpn10, hits give low values",0.484 (active)
same,normalized growth,"locus YIL066C, strain RNR3, hits give low values",0.167 (active)
same,normalized growth,"locus YIL073C, strain SPO22, hits give low values",0.211 (active)
same,normalized growth,"locus YIL125W, strain kgd1, hits give low values",0.471 (active)
same,normalized growth,"locus YIR030C, strain dcg1, hits give low values",0.196 (active)
same,normalized growth,"locus YJL092W, strain hpr5, hits give low values",0.756 (active)
same,normalized growth,"locus YJL095W, strain BCK1 (second series), hits give low values",0.381 (active)
same,normalized growth,"locus YJL095W, strain BCK1, hits give low values",0.0697 (active) and 0.127 (active)
same,normalized growth,"locus YJL115W, strain asf1, hits give low values",0.784 (active)
same,normalized growth,"locus YJL129C, strain trk1, hits give low values",0.613 (active)
same,normalized growth,"locus YJL134W, strain LCB3, hits give low values",0.535 (active)
same,normalized growth,"locus YJL154C, strain vps35, hits give low values",0.774 (active)
same,normalized growth,"locus YJL164C, strain tpk1, hits give low values",0.587 (active)
same,normalized growth,"locus YJL166W, strain qcr8, hits give low values",0.449 (active)
same,normalized growth,"locus YJL168C, strain set2, hits give low values",0.534 (active)
same,normalized growth,"locus YJL187C, strain SWE1 (second series), hits give low values",0.15 (active)
same,normalized growth,"locus YJL187C, strain SWE1, hits give low values",0.625 (active)
same,normalized growth,"locus YJR043C, strain POL32, hits give low values",0.209 (active)
same,normalized growth,"locus YJR066W, strain TOR1, hits give low values",0.091 (active)
